Experimental data: ChEMBL document CHEMBL4513216, “Probing the Open Global Health Chemical Diversity Library for Multistage-Active Starting Points for Next-Generation Antimalarials” (ACS Infect Dis, 2020)
Hit rate of the full screen: of about 68,000 compounds, about 2,700 (4%) showed an effect of 50% or more. This is one part of a sample in which strong results are shown more often than they occur.

Tested on: Plasmodium berghei
Experiment: Screen against P. berghei liver stage (PbLuc), transformed with Luciferase, at 2uM
Type: functional, HepG2
Conditions: tested at 2 uM

SMILES	INHIBITION [%]
CN(C)C(=O)COC[C@]12COC[C@H]1CN(Cc1ccccc1)C2	42.18
CCOc1cccc(NS(=O)(=O)c2cc(C)c(C(=O)O)s2)c1	40.85
Cc1nn(C)c(N2CCOCC2)c1CNCC1CCCN1C (centres undefined)	53.98
Cc1nn(C)c(N2CCOCC2)c1CNCC1CCN(C2CC2)C1 (centres undefined)	59.03
Cc1nnc(CSCc2ccc(OCC(F)(F)F)nc2)o1	8.78
CS(=O)(=O)NCC1CCCN(C(=O)Nc2ccccc2Cl)C1 (centres undefined)	-7.21
CCc1n[nH]c(C2CN(C(=O)CCn3ccccc3=O)CCO2)n1 (centres undefined)	-27.5
O=C1CC(NS(=O)(=O)N2CCOCC2)CN1Cc1ccccc1 (centres undefined)	21.22
CN(Cc1ccccc1O)C(=O)NC1CCCN(c2ncccn2)C1 (centres undefined)	-12.48
CN1CCN(S(C)(=O)=O)Cc2cccnc21	58.97
CCc1nc(C2CCCN(C(=O)c3ccc(OC(C)C)nc3)C2)no1 (centres undefined)	54.92
Cn1ccc(CN2CCC(CC(=O)N3CCCC3)CC2)cc1=O	14.5
CCC[C@H]1CN(S(=O)(=O)c2c(C)noc2C)C[C@@H]1N	51.31
COCCOc1cc(C)ccc1NC(=O)N(C)Cc1cnn(C)c1	64.16
COC(=O)c1ccc(CNC(=O)Nc2ccc(=O)n(C)c2)cc1	-18.09
CCS(=O)(=O)CCN1CCCC1c1noc(C)n1 (centres undefined)	49.02
CC(NC(=O)NCc1cccs1)c1ccc2c(c1)CCC(=O)N2 (centres undefined)	16.84
CCOc1cc(CNC(=O)CNC(=O)CC2CCCCC2)ccn1	9.29
COc1cc(NC(=O)c2cc(C)sc2C)c(C(=O)N(C)C)cc1OC	58.24
CS(=O)(=O)Cc1ccc(NC(=O)c2cccnc2)cc1F	-35.1
O=C(Cn1nc2c(cc1=O)CCCC2)NC(C(=O)O)c1ccccc1 (centres undefined)	25.23
CNC(=O)C1(C)CN(c2nnc(C)c3ccccc23)CCO1 (centres undefined)	31.39

SMILES	INHIBITION [%]
CCc1nc(C2CCCN2CCCSC)no1 (centres undefined)	55.92
COc1ncc(-c2nccn2CCN(C)C)cn1	-37.29
CCc1nc(C2CCCN(C(=O)CCn3ccccc3=O)C2)no1 (centres undefined)	54.92
c1cc(CN2CC[C@H]3O[C@@H](COCC4CCOCC4)CC[C@H]32)ccn1	-5.17
CN(Cc1c(F)cccc1Cl)C(=O)Cn1cnc(C#N)n1	-6.73
COc1cc(N2C[C@@H]3COC[C@]3(COCc3cccc(C)n3)C2)ncn1	0.14
CN(C)CCN1CC(C(=O)N2CCC(c3cc(=O)[nH]cn3)CC2)CC1=O (centres undefined)	47.64
CN(C)c1cc(CNC(=O)CC2CCCCC2)ccn1	55.33
Cc1cnn(CC2CCCCN2C(=O)c2ccc3[nH]nnc3c2)c1 (centres undefined)	39.32
CCCn1nc2c(cc1=O)CN(Cc1nnc(C3CC3)o1)CC2	-7.73
CN1CCN(C2COC3(CCN(Cc4ccc(F)cc4)CC3)C2)CC1 (centres undefined)	-0.38
COC(C)(C)CNC(=O)N1CCCC1c1c(C)n[nH]c1C (centres undefined)	22.83
CCc1cccc(OC2CN(C(=O)[C@@H](N)[C@@H](C)O)C2)c1	18.28
CN(C)CC(=O)N1CC[C@H]2OCC[C@@]2(COCC2CC2)C1	11.87
Cc1cn[nH]c1C1CCCCN1C(=O)CCc1c(C)n[nH]c1C (centres undefined)	5.34
O=C(CN1CCOC(Cn2cccn2)C1)NCc1ccccn1 (centres undefined)	-12.75
CCOc1cc(C(=O)N2CCCC(c3noc(CC)n3)C2)ccn1 (centres undefined)	43.79
Cc1cc(C)c(N(CC(O)CNCc2ccccc2)S(C)(=O)=O)c(C)c1 (centres undefined)	25.73
CC(=O)N(CCc1nc(-c2cc(C(N)=O)oc2C)cs1)C(C)C	10.22
N[C@@H]1c2ccccc2C2(CCN(c3ncccc3C(F)(F)F)CC2)[C@H]1O	-7.99
O=C(NC1CCC(O)CC1)c1cnc2c(cnn2C2CCCC2)c1 (centres undefined)	38.49
CC(C)Nc1ncccc1C(=O)NC1CC(=O)N(CC(F)(F)F)C1 (centres undefined)	16.87

SMILES	INHIBITION [%]
CC(NC(=O)CCn1cccn1)c1ccc2c(c1)OCCO2 (centres undefined)	-17.31
CC(NC(=O)Cn1cccn1)c1ccc2c(c1)OCCCO2 (centres undefined)	51.21
Cc1nc[nH]c1CN(C)CC1CCCN(CCc2ccc(Cl)cc2)C1 (centres undefined)	-9.17
Nc1c(N2CCOCC2)ncnc1N1CCOCC1	-18.65
CCc1nc(-c2ccc(C(=O)N3CCC4(CC3)OCCO4)cc2)no1	59.75
CCC(=O)Nc1cc(Cl)ccc1C(=O)N(C)Cc1noc(CC)n1	1.1
CS(=O)(=O)c1cnc(N2CCCC2)nc1C1CCN(C(=O)C2CC2)CC1	-44.33
CC(=O)N1CCC(c2nn(C)c(=O)n2-c2ccccc2)CC1	64.06
O=C(O)c1csc(S(=O)(=O)Nc2cccc(OC(F)F)c2)c1	-56.15
COc1ccc2cc(C(=O)N3CCCC3Cn3cc(C)cn3)[nH]c2c1 (centres undefined)	53.98
c1cc(-c2nnn3c2COC(CNCc2nccs2)C3)ccn1 (centres undefined)	16.87
CCn1cnnc1CNC(=O)N1CCOC(c2ccccc2Cl)C1 (centres undefined)	42.19
COCc1ncc(-c2nccn2CCN(C)C)cn1	-24.39
CN(Cc1cccnc1)CC1CN(C(=O)C2CC2)Cc2nccn2C1 (centres undefined)	6.8
CC(=O)N1CCc2c(nc(N(C)C)nc2N(C)CC2CCCO2)C1 (centres undefined)	-34.04
O=C(O)C(c1ccc2c(c1)OCO2)N1CCCC1 (centres undefined)	4.53
CCCc1nn(C2CCN(C3CC3)C2=O)c(=O)o1 (centres undefined)	-8.5
Cc1cn(CC(=O)Nc2cc(C(C)C)nn2C)cn1	5.93
CCc1nc(C2CCCN2C(=O)CCCn2cncn2)no1 (centres undefined)	37.31
CC(C)(C)c1nnc(CN2CCCC2Cn2cncn2)o1 (centres undefined)	-13.06
O=C(Nc1cccnc1)[C@H]1CN(C2CCCC2)C[C@H]2OCC[C@@H]12	-42.87
Cc1cc(C(=O)N2CCCC(c3noc(C)n3)C2)[nH]n1 (centres undefined)	45.75

SMILES	INHIBITION [%]
CC(NC(=O)N(C)Cc1cccc(OC(F)F)c1)c1nncn1C (centres undefined)	59.03
O=C(c1cnc(COc2ccccc2)nc1O)N1CCC(F)(F)CC1	10.91
Cn1cc(N2CCN(c3ccc(C#N)cc3F)CC2=O)cn1	53.98
Cc1cccn2cc(CC(=O)N3CCCC(n4cncn4)C3)nc12 (centres undefined)	-45.23
COCCC(=O)NCCCOC1CCCc2ccccc21 (centres undefined)	-15.49
CN(C)C(=O)N1CCN(C)c2ncccc2C1	47.25
O=C(NCc1nnc2ccccn12)N1CCc2sccc2C1	30.31
O=C(c1ccoc1)N1CC[C@H]2OCC[C@@]2(COc2ncccc2F)C1	30.79
OC1(CNC2CCN(Cc3ccncc3)CC2)CCc2ccccc21 (centres undefined)	-49.57
O=c1c2cn[nH]c2nc(SCCN2CCCC2)n1-c1ccccc1	-15.12
CNC(=O)[C@@H]1C[C@@H](n2cc(-c3ccc(CN4CC=CC4)cc3)nn2)CN1	-21.75
COc1ccc(C)cc1-n1cnnc1C1CC(=O)N(C)C1 (centres undefined)	43.57
Cc1ccc(C(=O)N(C)CC(=O)NCC(F)(F)F)cn1	71.4
COC(=O)CNC(=O)CSCc1nc(O)c2cc(C)sc2n1	-2.99
COc1ccc(-c2cc3nn(CC(=O)NC(C)C)c(=O)n3c(C)n2)cc1	22.96
Cc1cccc(C(=O)NC(C)CN2CCCC2=O)n1 (centres undefined)	5.91
COc1ccc(CCN2CCCC(CN(C)Cc3[nH]cnc3C)C2)cc1 (centres undefined)	52.31
CS(=O)(=O)N1CC(c2ncn3ccccc23)C1	51.36
CC(Cc1ccco1)NC(=O)Nc1ccc(N2CCCC2)nc1 (centres undefined)	5.91
CC(C)CN1CCN(C(=O)CCn2cccn2)CC1	0.74
COCC(=O)N1CCn2c(COc3cccnc3)cnc2C1C (centres undefined)	-28.81
O=C1CCCCCN1Cc1ncnn1Cc1c(F)cccc1Cl	29.98

SMILES	INHIBITION [%]
Nc1ncc(C(=O)N2CCC3(CCCO3)CC2)c(-c2ccccc2)n1	14.83
Cc1nc(C)n(CC2CCCCN2Cc2cn3ccccc3n2)n1 (centres undefined)	-0.05
O=C(c1nc(COc2ccc3c(c2)OCO3)no1)N1CCCC1	2.41
CN(C)C(=O)N1CC(C(=O)NCC2CC2)C2(CCOCC2)C1 (centres undefined)	55.92
CCOCc1cnc2n1CCN(C(=O)C1=CCCC1)C2C (centres undefined)	21.92
COc1ccc(Br)c(C(=O)NCC2CC2)c1	9.21
CC1(C(=O)NCc2ccsc2)CCOCC1	5.75
CCc1n[nH]c(C2CN(C(=O)CCc3cscn3)CCO2)n1 (centres undefined)	12.81
Cc1ccc(N2CC3(COCCN(Cc4nccs4)C3)OCC2=O)s1 (centres undefined)	58
Cn1cccc1C(=O)N1CCc2c(CNS(C)(=O)=O)cncc2C1	6.66
CNS(=O)(=O)c1ccc(CNC(=O)Nc2cn[nH]c2)cc1	2.07
NC(=O)c1cc2c(nc1Oc1ccc(CN3CCCC3)cc1F)CCC2	12.21
NC(=O)CN1CCCC1c1csc(Nc2cnccn2)n1 (centres undefined)	-20.73
CC(C)(C)n1cc(CNc2ccc(CNS(C)(=O)=O)cc2)cn1	38.49
Cc1ccc(N2CC3(COCCN(Cc4ccccn4)C3)OCC2=O)s1 (centres undefined)	40
Cn1nc(C2CCN(C(=O)c3cnccn3)C2)cc1CCO (centres undefined)	-18.15
CCc1ncncc1C(=O)N1CCCN(Cc2ccc(C#N)cc2)CC1	68.24
Cc1ccc(CN2CCS(=O)(=O)C(C)(C)C2)cc1C	-38.39
Cc1cc(C(=O)N2CCc3ncnc(N4CCSCC4)c3CC2)[nH]n1	64.2
Cc1nn(C)c(N2CCOCC2)c1CNC1CCN(C2CC2)CC1	24.65
CCc1ncncc1C(=O)N1CCCN(Cc2ccc(C)cc2)CC1	-8.84
